D1 ag: Allosteric Agonists of the Human D1 Dopamine Receptor: qHTS; HEK293 T-REx D1 cells, calcium flux, agonist mode; D(1A) dopamine receptor (Homo sapiens), P21728; activation, % at 2 µM; 360,000 compounds, 1% hits; note: 0% is about no effect
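Agonism was scored from calcium flux recorded over 180 s (1 read/s) after pintool compound addition, following a 10-cycle baseline. Cells were inducible force-coupled HEK293 TREx D1, plated overnight at 30 C and loaded with no-wash calcium dye.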
D1 PAM: Potentiators of Human D1 Dopamine Receptor: qHTS; D(1A) dopamine receptor (Homo sapiens), P21728; HEK293 TREx D1 cells, calcium flux, dopamine EC20 potentiation; potentiation, % at 10 µM; 360,000 compounds, 0.036% hits; in the data active = potentiation above about 30%; note: 0% is about no effect
D1 antagonist: Antagonist of Human D 1 Dopamine Receptor: qHTS | D(1A) dopamine receptor (Homo sapiens), P21728 | HEK293 TREx D1 cells, calcium flux, dopamine EC80; hits give low values | activity change, negative = inhibition, % at 10 µM | 360,000 compounds, 3.2% hits; in the data active = activity change below about -30%; note: % is set by controls: 0 for no effect and ±100 for the full control effect
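Calcium flux readout: force-coupled, inducible Hek293 Trex D1 line, cells induced overnight at 30 C with tetracycline, dye-loaded 30–90 min at RT. Antagonism scored against EC80 dopamine challenge given 180 s after compound.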
TRHR agonist: qHTS for Small Molecule Agonists and Allosteric Enhancers of Human TRH Receptor: Primary Screen for Agonists | Thyrotropin-releasing hormone receptor (Homo sapiens), P34981 | TRHR cells, calcium flux fluo-8, FDSS agonist mode | activation, % at 2 µM | 360,000 compounds, 0.18% hits; note: 0% is about no effect
Target sequence (P34981 whole entry, looked up): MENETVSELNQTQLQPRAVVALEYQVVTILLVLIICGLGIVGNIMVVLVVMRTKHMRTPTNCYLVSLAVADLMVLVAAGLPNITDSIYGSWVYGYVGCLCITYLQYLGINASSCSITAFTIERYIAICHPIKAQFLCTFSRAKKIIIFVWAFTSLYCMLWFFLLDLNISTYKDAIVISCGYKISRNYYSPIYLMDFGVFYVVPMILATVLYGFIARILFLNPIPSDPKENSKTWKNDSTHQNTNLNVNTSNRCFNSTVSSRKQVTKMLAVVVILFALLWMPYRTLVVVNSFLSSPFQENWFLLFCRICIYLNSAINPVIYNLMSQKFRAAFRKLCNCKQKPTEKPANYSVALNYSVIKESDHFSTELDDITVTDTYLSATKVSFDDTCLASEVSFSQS
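Read-out: compound-evoked intracellular calcium rise in TRHR cells, fluo-8 dye, kinetic FDSS fluorescence at 1 s/cycle following a 10-cycle baseline. Cells cultured overnight before dye loading (30 min–1.5 h, RT).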
TRHR PAM: qHTS for Small Molecule Agonists and Allosteric Enhancers of Human TRH Receptor: Primary Screen for Enhancers; AID 493056, 2011; enhancement, % at 2 µM; 360,000 compounds, 0.66% hits; TRHR cells, fluo-8 calcium fluorescence, EC20 TRH enhancement; Thyrotropin-releasing hormone receptor (Homo sapiens), P34981; in the data active = enhancement above about 30%; note: 0% is about no effect
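TRHR-expressing cells loaded with fluo-8 calcium dye were read kinetically (ex 480/em 530) during compound addition, then stimulated with an EC20 of TRH (10 nM final). Enhancement of the Gq-mediated intracellular calcium response was scored.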
* hit, by the source's call; nt = no result shown. Hits are enriched below; roughly 4.7% of the tested compounds scored in any of these assays. Cut-off read from the data, not from the text of the source, unless noted: active = activation above about 30%; inactive = the rest.

SMILES	D1 ag	D1 PAM	D1 antagonist	TRHR agonist	TRHR PAM
CCCCCCc1cc2cc(S(=O)(=O)c3ccc(F)c(Cl)c3)c(=O)oc2cc1O	51.4*	-4.8	-10.4	25.0	-5.4
CC(C)NC(=O)C1CCCN(S(=O)(=O)c2cccc3nonc23)C1 (stereo not given)	0.1	-6.5	13.3	0.4	1.6
Cc1ccccc1CN1CCc2c(OCC(=O)N3CCCCC3)cccc2C1=O	3.5	-1.9	-41.3*	0.1	-3.6
COc1ccc(CC(=O)Nc2ccc3nc(N4CCCCC4)cc(C)c3c2)cc1	0.9	-1.1	-6.3	-0.2	-1.5
Cc1ccc(S(=O)(=O)N2CCN(c3nc(CN4CCCC4)nc4sc(C)c(C)c34)CC2)cc1	0.4	5.3	-35.2*	0.1	1.2
Cc1c(Br)c([N+](=O)[O-])nn1CC(=O)Nc1ccc(C(N)=O)cc1	1.8	0.3	0.0	-0.1	0.5
C=CCN(C(=O)Cn1nc(C)n2c(cc3cc(C)ccc32)c1=O)c1ccccc1	1.9	-0.2	-8.2	-0.5	-1.2
CC(C)Nc1nc(NC(C)(C)C)nc(Oc2ccc(=O)n(-c3ccccc3)n2)n1	36.8*	3.2	3.6	2.9	7.3
Cc1nnc(SCCn2c(N3CCC(C)CC3)nc3c2c(=O)[nH]c(=O)n3C)s1	1.3	-9.2	-60.0*	-0.5	9.8
C/C(=N/Nc1ccc([N+](=O)[O-])cc1)c1ccc(C)cc1C	5.0	1.1	-17.9	1.9	-4.6
COCCNC(=O)Cn1c(=O)c2cccn2c2ccc(F)cc21	-0.5	-2.9	4.8	0.3	4.1
COc1cccc(-c2cc(C(F)(F)F)n3nc(C(=O)N4CCCCC4c4cccnc4)cc3n2)c1 (stereo not given)	1.1	-10.9	-49.1*	-0.9	2.2
CCN(CC)CC(O)Cn1c(C)c(-c2ccccc2)c2cc([N+](=O)[O-])ccc21 (stereo not given)	34.4*	-7.6	2.1	3.9	1.5
CCOC(=O)/C(=C/C=C1\Sc2cc(OCC)c(OCC)cc2N1CC)C(C)=O	215.9*	0.0	-30.3*	244.1*	48.1*
CCn1ccc2cc(S(=O)(=O)N3CCCN(C(=O)Nc4ccccc4C(F)(F)F)CC3)ccc21	5.8	-1.9	-16.0	-0.7	-0.7
CCOC(=O)c1ccc2c(c1)[nH]c(=S)n2CC	5.7	-1.4	-19.0	-1.0	-5.4
CC(=O)COc1coc(CN2CCN(c3ccc(F)cc3)CC2)cc1=O	1.1	-2.2	-0.7	0.2	31.4*
CCOc1ccc(NC(=O)NCc2cccn2C)cc1	-0.2	-6.3	-42.4*	0.1	-8.2
COc1ccc(CCNC(=O)CCc2nnc(Cc3ccc4c(c3)OCO4)o2)c(OC)c1	8.6	-5.9	-6.4	-0.4	-2.6
O=C(NCc1ccccc1Cl)C1CCCN(S(=O)(=O)c2cnc[nH]2)C1 (stereo not given)	3.4	nt	-44.2*	0.3	-8.0
Cc1ccc(C)c(S(=O)(=O)NCc2ccc(C(=O)N3CCN(C)CC3)cc2)c1	3.8	-3.6	-31.7*	-0.2	3.5
O=C(COC(=O)CC1Sc2ccccc2NC1=O)NCc1ccccc1 (stereo not given)	36.8*	-3.8	2.0	0.1	7.3
O=C(O)c1ccc(NC(=O)c2cccc(N3C(=O)C4C5CCC(C5)C4C3=O)c2)cc1 (stereo not given)	2.5	-1.6	8.6	-0.2	-8.7
CCOC(=O)c1c(S(=O)(=O)N2CCC(C(=O)Nc3ccccc3OC)CC2)c(C)n(CC)c1C	0.9	-0.8	2.3	-0.5	-0.1
Cc1ccc(CCNC(=O)C2CC(c3ccc(C(F)(F)F)cc3)=NO2)cc1 (stereo not given)	8.3	-3.0	-2.7	-0.1	0.1
SMILES	D1 ag	D1 PAM	D1 antagonist	TRHR agonist	TRHR PAM
Cc1ccc(NC2=C(Cl)C(=O)OC2OC(=O)c2ccco2)cc1C (stereo not given)	7.8	-7.5	-30.5*	0.3	-4.5
CCCCCCCCNC(C)C(O)c1ccc(SC(C)C)cc1 (stereo not given)	50.3*	4.5	8.4	-0.1	13.1
O=C(NCc1cccc(F)c1F)C1CCC(=O)N(C2CC2)C1 (stereo not given)	1.6	-10.3	6.5	1.3	0.7
O=S(=O)(Nc1nc2ccccc2nc1Nc1ccc2c(c1)OCO2)c1ccccc1	6.2	3.5	5.6	1.7	13.8
Cc1ccc(CN(C)C(=O)COC(=O)CSc2ccc([N+](=O)[O-])cc2)cc1	4.6	-4.8	-6.4	-0.7	-1.4
CC(=O)c1cc2c(ccc3ccccc32)oc1=O	3.7	-2.3	-9.0	0.0	7.4
Cn1nnnc1SCCNCc1cc(Br)ccc1OCc1ccccc1Cl	13.5	-5.2	1.7	2.6	-9.2
COCCCNC(=S)N1CCCN(c2nc3c(C)c(C)ccc3cc2C#N)CC1	-0.6	-2.8	-41.7*	-0.4	0.6
COc1ccc(NC(=O)Nc2c(C)n(C)n(-c3ccccc3)c2=O)cc1	-2.2	-4.2	-6.9	-0.1	-2.9
COc1ccc(N(CC(=O)NCc2ccco2)S(C)(=O)=O)cc1Cl	1.8	-2.2	-67.6*	0.2	-0.5
COc1ccccc1Nc1nc(C)c(C(=O)Nc2ccccc2)s1	2.6	-8.5	-38.4*	-1.0	7.6
CSc1ncnc2c1ccn2CC(=O)Nc1ccc(C)c(C)c1	0.4	0.5	-7.9	1.4	-6.0
COc1ccc(/C=C(\C#N)C(=O)NCc2ccccc2)cc1O	2.6	nt	-4.7	0.1	7.2
Cc1nn2c(NCCCN(C)C)c3c(nc2c1-c1ccccc1)CCCC3	20.3	-4.2	-38.1*	1.2	3.3
CCOC(=O)c1[nH]c2ccc(OCC)cc2c1NC(=O)CN1CCCC(C)C1 (stereo not given)	3.0	-5.7	-36.4*	-0.2	5.4
CCSc1ncc(Cl)c(C(=O)Nc2ccc(S(=O)(=O)N3CCC(C)CC3)cc2)n1	2.0	0.8	-2.7	1.3	-5.2
COC(=O)c1cccc(NC(=O)c2nn(C)c(=O)c3ccccc23)c1	0.9	1.6	9.3	-0.3	39.7*
O=C(COc1ccc(F)cc1)Nc1ccc(S(=O)(=O)N(Cc2ccccc2)c2ccccc2)cc1	26.7	-0.1	-4.0	-0.5	-1.2
CCc1ccc(NC(=O)c2nnn(Cc3cccc(C(F)(F)F)c3)c2N)cc1	4.0	-0.4	-6.7	-0.8	3.1
COc1cccc2c1C(=O)c1c(O)c3c(c(O)c1C2=O)C[C@](O)(C(C)=O)C[C@H]3O[C@@H]1C[C@@H](N)[C@@H](O)[C@@H](C)O1	3.4	-3.9	-34.9*	10.0	-6.9
COc1ccccc1NS(=O)(=O)c1ccc(N/N=C(\C)C(C)C)c([N+](=O)[O-])c1	1.1	-2.5	-31.2*	-1.7	0.8
CC(=O)c1ccc(NC(=O)COc2ccc3c(c2)OCO3)cc1	1.6	-1.2	-18.7	-1.7	10.3
CC(C)N(CCNCC(O)COc1ccc(C(C)(C)c2ccccc2)cc1)C(C)C (stereo not given)	62.6*	-3.5	-18.2	1.6	21.6
